Screen size: about 87,000 compounds; about 540 (0.62%) were called active. The rule behind the calls is not given here. The sample as a whole holds a higher share of actives than the screen did. Measured potencies and affinities stand elsewhere.
Assay: inhibitors of MT1-MMP promoter transcription, cell-based, luciferase reporter, luminescence (AID 618);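 note: actives suppress MT1-MMP promoter-driven transcription so potencies describe inhibitors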
Conditions: MT1-MMP promoter luciferase reporter cells

SMILES	outcome
N#CC1=C(N)SC(N)=C(C#N)C1c1ccnc2ccccc12	inactive
O=C(CCn1c(=O)oc2ccccc21)Nc1cccc(Cl)c1	inactive
Cc1cc(=O)[nH]c(-n2nc(C)cc2C)n1	inactive
CCCS(=O)(=O)C(=C(Nc1ccc(OC)cc1)Nc1ccc(OC)cc1)S(=O)(=O)CCC	inactive
COc1ccc(CN2CC(C(=O)NCc3cccc(OC)c3)CC2=O)cc1 (stereo not drawn)	inactive
CC(C)(C)c1ccc(C(=O)C=[N+]=[N-])cc1	inactive
Cc1ccc(NC(=O)c2noc3c2CCCCC3)cc1C	inactive
O=C(Nc1ccccc1)N1CCc2ccccc21	inactive
CCOc1ccccc1CNC(=O)C1CCCN(c2nc3ccccc3o2)C1 (stereo not drawn)	inactive
Cc1cc(C(C)(C)C)oc1C(=O)Nc1ccc(CC(=O)O)cc1	inactive
O=C(/C=C/Nc1ccc(F)cc1)c1ccco1	inactive
CCC(=O)Nc1ccc2c(c1)C(=O)N(C1CCCCC1)C2=O	inactive
COc1cc(N2CCCC2)c(OC)cc1/C=c1/sc2nc3ccccc3n2c1=O	inactive
CCCCCSc1nc2c(cnn2-c2ccccc2)c(=O)[nH]1	inactive
CCOC(=O)N1CCN(C(=O)c2ccc(N(Cc3ccc(C)cc3)S(C)(=O)=O)cc2)CC1	inactive
COCCNC(=O)CN1c2ccccc2CC1C (stereo not drawn)	inactive
COc1ccccc1N1CCN(C(=O)CSc2nc(-c3ccco3)cc(C(F)(F)F)n2)CC1	inactive

SMILES	outcome
CCN(CC)c1ccc2cc(-c3nc4ccccc4n3C)c(=O)oc2c1	inactive
CC(=O)c1c(C)nn(C(=O)N2CCOCC2)c1C	inactive
CCOC(=O)CSC1=C(C#N)C(c2ccc(C)o2)CC(=O)N1 (stereo not drawn)	active
O=c1cc(CO)oc(CN2CCN(c3ccccc3F)CC2)c1O	inactive
Nn1c(COc2ccccc2)nnc1SCc1cc(=O)[nH]c2ccccc12	inactive
Cc1cc(N2CCCC2=O)cc(C)c1S(=O)(=O)NCCOc1ccc(C(C)(C)C)cc1	inactive
Cc1nc(NC2=NCN(CCN3CCOCC3)CN2)nc2c(C)cccc12	inactive
CCC1=C2CC[C@H]3C(=O)N(c4ccccc4)C(=O)[C@H]3[C@H]2[C@@]2(Cc3ccccc3)C(=O)N(CC(=O)OC)C(=O)N2C1=O	inactive
O=C(CCC(=O)c1cccs1)NC(c1ccccc1)c1ccccc1	inactive
COc1ccc(C)cc1NC(=O)CSc1nnc(CC(=O)Nc2ccccc2C)n1C	inactive
CC(=O)C1=C(O)C(=O)N(Cc2ccccc2)C1c1cccs1 (stereo not drawn)	inactive
COc1ccc(-c2cc(N)n(S(=O)(=O)c3c(F)c(F)c(F)c(F)c3F)n2)cc1OC	active
CNS(=O)(=O)c1ccc(Oc2ccc(S(=O)(=O)NC)cc2)cc1	inactive
Cc1csc(NC(=O)c2cc3c(s2)CCC3)n1	active
COc1ccc(CC(C(=O)Nc2cc(C)ccc2C)/C(N)=N/O)cc1 (stereo not drawn)	inactive
Cc1ccc(S(=O)(=O)NC(=O)Nc2c(C)n(C)n(-c3ccccc3)c2=O)cc1	inactive
